The values that follow come from PubChem BioAssay.

The target of this experiment is Tumor necrosis factor receptor superfamily member 10B (Homo sapiens) (UniProt O14763). The experiment can be described thus: viability loss of caspase-8 NB7 cells with TRAIL – with/without TRAIL, luminescence panel, confirmation (AID 651596). The settings on record: NB7 neuroblastoma + caspase-8, TRAIL sensitization, NB7 Caspase-8, with TRAIL, mean of runs, at 10 µM, stronger effect = higher value.
Sequence of Tumor necrosis factor receptor superfamily member 10B (Homo sapiens) (O14763 whole entry, looked up): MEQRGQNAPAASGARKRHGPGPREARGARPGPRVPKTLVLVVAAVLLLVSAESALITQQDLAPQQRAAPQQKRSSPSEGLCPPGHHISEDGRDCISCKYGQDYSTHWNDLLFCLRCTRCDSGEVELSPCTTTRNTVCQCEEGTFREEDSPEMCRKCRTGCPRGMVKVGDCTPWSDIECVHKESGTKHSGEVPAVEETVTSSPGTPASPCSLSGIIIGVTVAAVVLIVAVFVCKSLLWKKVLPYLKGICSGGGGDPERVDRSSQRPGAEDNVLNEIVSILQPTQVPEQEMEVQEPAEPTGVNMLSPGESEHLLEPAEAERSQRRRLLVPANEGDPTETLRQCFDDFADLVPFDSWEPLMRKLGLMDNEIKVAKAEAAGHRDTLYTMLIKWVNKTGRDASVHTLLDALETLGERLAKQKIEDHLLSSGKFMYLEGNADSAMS
As to `Cc1ccccc1C(=O)N1CCN(c2ccc(NC(=O)c3ccc([N+](=O)[O-])o3)cc2)CC1`, the activity came out at 86%.

On to `Clc1nc2ccccc2cc1/C=N/Nc1nc2ccccc2[nH]1`, for which the activity was 86.2%. With `Nc1nc(CCl)nc(N(c2ccccc2)c2ccccc2)n1`, the activity turned out to be 99.3%. Consider `CC(C)N(CC(=O)Nc1ccc(Cl)cc1C(F)(F)F)C(=O)CCl`, for which the activity was 99.4%. The result for `O=C(Nc1cc(S(=O)(=O)N2CCOCC2)ccc1N1CCOCC1)c1ccc([N+](=O)[O-])s1` reads 39.1%; that for `O=C(OCn1ncc(Cl)c(Cl)c1=O)c1ccc(C(F)(F)F)cc1`, 95.2%; that for `O=C(Cc1ccsc1-c1ccccc1)NO`, 73.4%. For `CCOC(=O)CNC(=O)CSc1nnc(NC(=O)c2ccc(C)cc2)s1` the value was 94.5%; for `O=C1C(=Cc2ccc(Cl)cc2)CCc2ccccc21`, 85.8%; for `Cc1noc(N)c1C(=O)Nc1ccc(C(C)(C)C)cc1`, 46.1%. On to `N#Cc1nc(Nc2cccc(Cl)c2)c2ncn(C3CCCC3)c2n1`, for which the activity is 76.7%. In the case of `CNc1nc(N/N=C/c2cc([N+](=O)[O-])ccc2F)nc(Nc2ccccc2)n1`, the activity turned out to be 71.5%.

Consider `CCC(OC(=O)c1ccc(S(C)(=O)=O)c([N+](=O)[O-])c1)C(=O)NC1C2CC3CC(C2)CC1C3` (stereo not given), for which the activity was determined as 79.5%.

On to `COc1ccc(C(=O)Nc2ccc3ncccc3c2)cc1`, for which the activity came to 87.7%. As for `Cc1ccc(C(=O)Nc2ncc(C)s2)s1`, the activity was found to be 80.2%. The result for `Cc1ccc2cc(/C=N/Nc3nc4ccccc4[nH]3)c(Cl)nc2c1` reads 88.2%; that for `FC(F)(F)c1cccc(CC2CN(Cc3ccccc3)Cc3ccccc3N2c2cc(Cl)cc(Cl)c2)c1` (stereo not given), 1.05%; that for `Nc1nc2ccccc2n1C(=O)c1ccc(F)cc1`, 91.5%. Consider `CC(C)c1ccc(/C=N/NC(=O)c2ccccn2)cc1`, for which the activity worked out at 86.9%. For the compound `CCN1CCN(c2ccc(S(=O)(=O)N3CCCCC3)cc2NC(=O)c2ccc([N+](=O)[O-])s2)CC1`, the activity turned out to be 49.6%.

As to `CCOc1cc(/C=N/N=C(/N)c2nonc2N)cc(Br)c1OCc1ccc(Cl)cc1`, the activity came out at 30.7%. For `COc1ccc(-c2cc3cc4c(cc3cn2)OCO4)cc1` the value was 60.3%. For `CC1CCCN(c2ncnc3c2cnn3-c2ccccc2)C1` (stereo not given) the value was 86.1%; for `CCOc1ccc2nc(NC(=O)c3ccco3)sc2c1`, 74.4%. Take `C=CCn1c(C)cc(C(=O)COC(=O)c2n[nH]c(=O)c3ccccc23)c1C`: the activity was found to be 74.4%. The result for `CN(C)CCNC(=O)c1cccc(-c2cc(NC=O)c3ncc(-c4cccc(C(F)(F)F)c4)n3c2)c1` reads 99.4%; that for `CC(C)Nc1ccc(-n2nc3ccccc3[n+]2[O-])cc1`, 62.5%. Regarding `CCc1ccc(-c2cc(C(=O)N/N=C/c3c[nH]c4ccccc34)[nH]n2)cc1`, the activity worked out at 41.6%.

On to `Cn1c2c(c(=O)n(C)c1=O)C(C(F)(F)F)(C(F)(F)F)N=C(c1ccc(Cl)cc1)N2`, for which the activity was 54.8%.

Turning to `Cc1ccc(-c2nc(N/N=C/c3ccccc3[N+](=O)[O-])c3ccccc3n2)cc1`, the activity turned out to be 90.3%.

For the compound `C[C@H](NC(=O)c1ncn2c1c(=O)[nH]c1ccc(Br)cc12)c1ccccc1`, the activity was 27.2%.

As to `CCOC(=O)c1c(CSC(=N)N)n(-c2ccc(C)cc2)c2cc(Br)c(OC(C)=O)cc12`, the activity turned out to be 90.7%. For `COc1ccc(C(=O)N/N=C/c2cccnc2)cc1` the value was 34.2%; for `CCOC(=O)Cc1csc(NC(=O)c2cc3c(s2)CCCC3)n1`, 56.7%.

With `COc1ccc(N2Cc3ccccc3C2=O)cc1`, the activity worked out at 67%. For `Cc1nc(-c2ccc(NC(=O)c3ccccc3)cc2)cs1` the value was 80.8%; for `O=C(CCl)Nc1ncc(S(=O)(=O)c2ccc([N+](=O)[O-])cc2)s1`, 95.9%.

For the compound `Cc1ccc2cc(NC(=O)c3cccc(F)c3)ccc2n1`, the activity was determined as 21.3%. For `C/C(=N\NC(=O)c1ccccc1O)c1cccs1` the value was 68.1%; for `O=S(=O)(c1ccccc1)c1nnn2c1nc(NC1CCN(Cc3ccccc3)CC1)c1ccccc12`, 97.9%.
